This is an account of results in PubChem BioAssay AID1345085 (National Center for Advancing Translational Sciences (NCATS), 2018).

Records with an inconclusive call do not appear. Activity calls are given as the source filed them. Calls come from the whole dose curve; as a rule, active = well fitted cell-killing curve with a large enough effect; inconclusive = small, poorly fitted or top-dose-only effect, or effect the other way; inactive = no such curve, though single readings can be large or run the other way. *1 amine or outer side, *2 acyl side, *3 side chain or, on linkers, in order; H or OH if unused. Where a SMILES comes first, the peptide text is derived from it. Bridges are numbered along the chain shown (N, C = ends). Roman numbers before positions name the chains, in order. [ ]: non-standard residue; d: D form. Actinocin(9to1) = Cc1c2oc3c(C)ccc(C(=O)[*:1])c3nc-2c(C(=O)[*:2])c(N)c1=O; NMeV = CN[C@H](C(=O)O)C(C)C; Sar = CNCC(=O)O
Potency is the fitted concentration of half-maximal effect.

In this assay the test system is SKOV3. In words: Confirmatory qHTS for gynecologic anti-cancer compounds from libraries of approved drugs and bioactive compounds. Note: nearly all actives have a fitted effect of over 55% in size. The following applies: gynecologic cancer cell panel viability, ATPlite luminescence, 48 h; series mostly up to 57.6 µM. The method in brief:
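ATPlite luminescence read-out of cell viability; IC50 from 11-point 1:3 titrations, 57.5 uM to 0.977 nM, 48 h compound exposure at 37 C, 5% CO2. Cells seeded at 1,000/well 16 h before dosing.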
A general note: qHTS replaces the single test concentration by a dilution series.
As to `NC(=O)c1ccc2nc(-c3ccc(Oc4ccc(Cl)cc4)cc3)[nH]c2c1`, the Potency result is “inactive”.

Consider `CC(C)(C(=O)NCC(F)(F)C(F)(F)F)C(=O)NC1C(=O)Nc2ccccc2-c2ccccc21` (configuration not stated), for which the Potency result was “inactive”.

For `O=C(/C=C/c1cccc(S(=O)(=O)Nc2ccccc2)c1)NO`, the Potency is 1.88 µM (active).

As to `CCC1C(=O)N(C)c2cnc(Nc3ccc(C(=O)NC4CCN(C)CC4)cc3OC)nc2N1C1CCCC1` (configuration not stated), the Potency was 0.109 µM (active).

Consider `COc1cccc2cc(-c3nc(C4CCC(C(=O)O)CC4)n4ncnc(N)c34)[nH]c12` (configuration not stated), for which the Potency was 1.09 µM (active).

As for `CCc1c2c(nc3ccc(O)cc13)-c1cc3c(c(=O)n1C2)COC(=O)[C@]3(O)CC`, the Potency was 0.0243 µM (active).

As to `Cc1c(C)n(Cc2ccc(-c3ccccc3C(=O)O)cc2)c2ccc(C(=O)N[C@@H](C)c3ccc([N+](=O)[O-])cc3)cc12`, the Potency entry was “inactive”.

As for `C=CC(=O)Nc1cccc(Oc2nc(Nc3ccc(N4CCN(C)CC4)cc3)ncc2Cl)c1`, the Potency was 1.72 µM (active).

As for `CNC(=O)c1ccccc1Nc1nc(Nc2ccc(N3CCOCC3)cc2OC)ncc1Cl`, the Potency is 6.85 µM (active).

As to `O=C(c1ccc(/C=C/c2n[nH]c3ccccc23)cc1)N1CCNCC1`, the Potency is 21.7 µM (active).

Consider `O=c1[nH]c(=O)n([C@H]2C[C@H](O)[C@@H](CO)O2)cc1Br`, for which the Potency result was “inactive”.

Take `Cc1cc(C(C)Nc2ccccc2C(=O)O)c2nc(N3CCOCC3)cc(=O)n2c1` (configuration not stated): the Potency is 3.06 µM (active).

In the case of `CC(Oc1cc(-n2cnc3ccc(CN4CCN(C)CC4)cc32)sc1C(N)=O)c1ccccc1C(F)(F)F` (configuration not stated), the Potency is 19.3 µM (active).

`Cc1cc(Nc2nc(N[C@@H](C)c3ccc(F)cc3)c(C#N)cc2F)n[nH]1`: the Potency is 7.69 µM (active).

As to `CCOc1ccc(Nc2nc(-c3c(C)nc4ccccn34)cs2)cc1`, the Potency result was “inactive”.

As for `CC[C@]1(O)C[C@H]2CN(CCc3c([nH]c4ccccc34)[C@@](C(=O)OC)(c3cc4c(cc3OC)N(C=O)[C@H]3[C@@](O)(C(=O)OC)[C@H](OC(C)=O)[C@]5(CC)C=CCN6CC[C@]43[C@@H]65)C2)C1`, the Potency result is “inactive”.

Take `Cc1c2oc3c(C)ccc(C(=O)N[C@@H]4C(=O)N[C@H](C(C)C)C(=O)N5CCC[C@H]5C(=O)N(C)CC(=O)N(C)[C@@H](C(C)C)C(=O)O[C@@H]4C)c3nc-2c(C(=O)N[C@@H]2C(=O)N[C@H](C(C)C)C(=O)N3CCC[C@H]3C(=O)N(C)CC(=O)N(C)[C@@H](C(C)C)C(=O)O[C@@H]2C)c(N)c1=O` (I: T[dV]P[Sar][NMeV] / II: T[dV]P[Sar][NMeV]; ester I:1-I:C, II:1-II:C; linker I:N-II:N via Actinocin(9to1)): the Potency was 0.544 µM (active).

Consider `Cc1cc(Nc2nc(N[C@@H](C)c3ncc(F)cn3)ncc2Cl)n[nH]1`, for which the Potency result is “inactive”.

As for `CC(=O)NCC(=O)N1C2CCC1c1cc(Nc3ncc(C(F)(F)F)c(NC4CCC4)n3)ccc12` (configuration not stated), the Potency is 17.2 µM (active).

As to `NS(=O)(=O)c1ccc(Nc2nc(OCC3CCCCC3)c3[nH]cnc3n2)cc1`, the Potency entry is “inactive”.

Take `COc1cc(Nc2ncc3c(n2)-c2ccc(Cl)cc2C(c2c(F)cccc2OC)=NC3)ccc1C(=O)O`: the Potency result was “inactive”.

Regarding `CN1CCN(CCOc2cc(OC3CCOCC3)c3c(Nc4c(Cl)ccc5c4OCO5)ncnc3c2)CC1`, the Potency result was “inactive”.

Turning to `c1nc2nc(Nc3ccc(N4CCOCC4)cc3)nc(NC3CCCCC3)c2[nH]1`, the Potency entry is “inactive”.

With `CN[C@@H](C)C(=O)N[C@H]1CN(C(=O)CC(C)C)CC[C@H]2CC[C@@H](C(=O)NC(c3ccccc3)c3ccccc3)N2C1=O`, the Potency is 0.611 µM (active).

Consider `CNCc1ccc(-c2[nH]c3cc(F)cc4c3c2CCNC4=O)cc1`, for which the Potency result is “inactive”.

As for `c1cc(N[C@@H]2CCNC2)nc(-c2cnc3ccc(-c4cn[nH]c4)cn23)c1`, the Potency result is “inactive”.

In the case of `Nc1nc(Cl)nc2c1ncn2C1OC(CO)C(O)C1F` (configuration not stated), the Potency is 0.432 µM (active).

Turning to `CC(C)C[C@H](NC(=O)[C@H](CCc1ccccc1)NC(=O)CN1CCOCC1)C(=O)N[C@@H](Cc1ccccc1)C(=O)N[C@@H](CC(C)C)C(=O)[C@@]1(C)CO1`, the Potency was 13.7 µM (active).

With `Cc1nc(Nc2n[nH]c3c2CN(C(=O)NC(CN(C)C)c2ccccc2)C3(C)C)c2sccc2n1` (configuration not stated), the Potency was 3.06 µM (active).

`CCCCc1nc2cc(/C=C/C(=O)NO)ccc2n1CCN(CC)CC`: the Potency was 0.769 µM (active).

As for `C[C@]12CCC(=O)C=C1[C@@H]1C[C@@H]1[C@H]1[C@@H]3[C@@H]4C[C@@H]4[C@@]4(CCC(=O)O4)[C@@]3(C)CC[C@@H]12`, the Potency result was “inactive”.

For `COc1cc(Nc2ncc(F)c(Nc3ccc4c(n3)N(COP(=O)(O)O)C(=O)C(C)(C)O4)n2)cc(OC)c1OC`, the Potency was 5.44 µM (active).
